Assay results published in PubChem BioAssay AID624202 (National Center for Advancing Translational Sciences (NCATS), 2012).
About 4,000 (1.1%) of roughly 380,000 compounds were called active. A call without a number means that no potency is given here. Another 3% or so got no clear call; they are omitted. The call rests on the fitted dose curve; in most records, active means well fitted activation curve with a large enough effect; inconclusive means small, poorly fitted or top-dose-only effect; inactive means no such curve, though single readings can be large or run the other way. For the sample, actives were picked, then their nearest neighbours and some compounds at random.

experiment: qHTS Assay to Identify Small Molecule Activators of BRCA1 Expression; details: MCF7-BRCA1-FFLuc reporter, luminescence, 48 h; series mostly up to 46.1 µM; further: nearly all actives have a fitted effect of over 80% in size
How it was run: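 MCF7-BRCA1-FFLuc, 2000 cells/well; 2 h attach, 37 °C/5% CO2; compound 48 h; luciferase substrate 15 min; luminescence end-point. Norm. to genistein 10 microM max activation and DMSO; concentration-response curves fitted.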
Potency means the concentration at half of the fitted maximal effect.

Row | SMILES | Potency
1 | CCC(CC)c1nnc(NC(=O)C2CCN(C(=O)c3ccco3)CC2)s1 | inactive
2 | COc1ccc(NC(=O)Nc2cccc(-c3noc(C)n3)c2)cc1 | inactive
3 | Cc1ccc(C)c(N2CCN(C(=O)CCc3c(C)nc4c(c3C)c(=O)n(C)c(=O)n4C)CC2)c1 | inactive
4 | O=C(COc1ccccc1Cl)N1CCCCCCC1 | inactive
5 | Cc1ccc(OCCCC(=O)Nc2ccc3c(c2)OCCO3)cc1 | inactive
6 | CSc1ccc(CCNC(=O)c2cnn(-c3ccccc3)c2-n2cccc2)cc1 | inactive
7 | Cc1ccccc1CCNC(=O)C1CCN(c2nc3ccccc3nc2C(F)(F)F)CC1 | inactive
8 | COc1ccc(Cn2c(=O)n(-c3ccccc3C)c(=O)c3c4c(sc32)CN(C(C)=O)CC4)cc1 | inactive
9 | COc1ccccc1C(=O)NCCC(=O)NC1=NCCS1 | inactive
10 | O=C(Nc1ccccc1C(=O)N1CCCCC1)c1ccco1 | inactive
11 | Cc1ccc(C(=O)Nc2nc3ccc(Cl)cc3s2)o1 | 0.891 µM (active)
12 | Cc1cc(NC(=O)c2ccc(-c3ccc(Cl)cc3)o2)cc(-c2nc3ncccc3o2)c1O | inactive
13 | O=C(NC(Cc1c[nH]c2ccccc12)C(=O)N/N=C/c1ccc(Br)cc1)c1cccs1 (stereo unspecified) | inactive
14 | CCCCSc1nnc(-c2ccc(C)cc2)o1 | 1.78 µM (active)
15 | CCOC(=O)N1CCN(S(=O)(=O)c2ccc(C(=O)Nc3ccc(F)cc3F)cc2)CC1 | inactive
16 | CCN(CC)c1ccc(/C=C/c2c(C)cnc3ccc(C)cc23)cc1 | inactive
17 | CC(C)c1ccc(NC(=S)NC2CC3C=CC2C3)cc1 (stereo unspecified) | 4.47 µM (active)
18 | Cc1cc(C)c(NC(=O)Cn2c(SCC(=O)NCc3ccccc3)nc3ccccc32)c(C)c1 | inactive
19 | N#Cc1ccccc1NC(=O)c1cccc(COc2ccc(Cl)cc2Cl)c1 | inactive
20 | COC(=O)/C=C/C(=O)NCc1ccco1 | inactive
21 | O=C(NC1CCCC1)c1cc(-c2ccccc2)on1 | inactive
22 | Cc1ccc(-c2nc3ccccn3c2Nc2ccc(F)cc2)o1 | inactive

Row | SMILES | Potency
23 | CCn1nnnc1SCC(=O)Nc1ccc(N(C)C)cc1 | inactive
24 | COc1ccc(CN2C(=O)C(C)S/C2=N/N=C/c2ccco2)cc1 (stereo unspecified) | 11.2 µM (active)
25 | COc1ccc(-c2onc3ccc(C(C)=O)cc23)cc1 | 8.91 µM (active)
26 | Cc1cccc(NC(=O)CSc2nc3c(oc4ccccc43)c(=O)n2-c2ccc(F)cc2)c1 | inactive
27 | Cc1cc(C)c2nc(N3CCC(C(=O)NCCN4CCOCC4)CC3)sc2c1 | inactive
28 | CCOc1cc(C2c3c(-c4ccc(Br)cc4)n[nH]c3C(=O)N2c2ccc(Cl)cc2)ccc1O (stereo unspecified) | inactive
29 | CC(=O)Cn1ncc(N2CCOCC2)c(Br)c1=O | inactive
30 | C/C(=N/NC(=S)Nc1ccccc1)c1ccc2c(c1)OCO2 | inactive
31 | O=C(Cn1c(=O)n(Cc2cccs2)c(=O)c2cccnc21)Nc1ccc(F)cc1 | inactive
32 | CN(C(=O)CSc1nc2ccc(NC(=O)COc3ccccc3)cc2s1)c1ccccc1 | inactive
33 | OC(c1ccccc1)(c1ccccc1)C1CCN(CCCOc2ccccc2)CC1 | inactive
34 | Cc1ccccc1NC(=O)Cn1c(=O)n(CC2CCC(C(=O)NCCc3ccccc3)CC2)c(=O)c2ccccc21 (stereo unspecified) | inactive
35 | O=C(Nc1ccccc1)c1ccc(NC(=O)c2cccs2)cc1 | 7.94 µM (active)
36 | Nc1nc(SCc2cccc(Br)c2)n[nH]1 | inactive
37 | CCOC(=O)c1c(NC(=O)CSc2cn(CCNC(=O)c3cccc(C(F)(F)F)c3)c3ccccc23)sc2c1CCC2 | inactive
38 | COc1cc2nc(N3CCCN(C)CC3)nc(NC3CC3)c2cc1OC | inactive
39 | COc1ccc(C(=O)Nc2ccc(F)cc2F)cc1 | 6.31 µM (active)
40 | O=C(CN1CCCCCC1)Nc1ccc(Cl)cc1F | inactive
41 | CC(C)NC(=O)CSc1ccccc1C(=O)NCc1ccc2c(c1)OCO2 | inactive
42 | Cc1cccc(NC(=O)COc2ccc(Br)cc2C)n1 | inactive
43 | CCN(CC)C(=O)C1=C(C)N(Cc2ccc(OC)cc2)C(=O)C(CC(=O)NCc2ccco2)C1 (stereo unspecified) | inactive
44 | O=C(Nc1cccnc1Cl)c1cc(-c2ccccc2O)on1 | 8.91 µM (active)

Row | SMILES | Potency
45 | Cc1nonc1C1CCCN1C(=O)c1cc(COc2cccc(C(F)(F)F)c2)on1 (stereo unspecified) | inactive
46 | Cn1cccc1C(=O)OCC(=O)c1ccc(Br)s1 | 8.91 µM (active)
47 | COc1cc2c(=O)c(S(=O)(=O)c3ccc(C(C)C)cc3)cn(Cc3ccccc3C)c2cc1OC | inactive
48 | COc1ccc(Cc2n[nH]c(=S)n2NC(=O)Nc2ccc(C)cc2)cc1 | 12.6 µM (active)
49 | Cn1c(CCN2CCN(c3ccccn3)CC2)nc2cc(NS(=O)(=O)c3ccc(F)cc3)ccc21 | inactive
50 | Cc1cc(C(=O)COc2ccc(Br)cc2F)c(C)n1C1CC1 | inactive
51 | Cc1ccc(CNS(=O)(=O)c2ccc(C(=O)N(C)C)s2)cc1 | inactive
52 | CCc1nnc(NC(=O)[C@@H](NC(=O)c2cccc(C)c2)C(C)C)s1 | inactive
53 | CCCCNC(=O)Cn1c(SCc2cccc(Cl)c2)nc2ccncc21 | inactive
54 | Cc1nn(CC(=O)Nc2ccc3c(c2)nc(CN2CCCCC2)n3C)c(=O)c2ccccc12 | inactive
55 | COc1cc(OC)c(C(=O)Nc2ccc(N(C)C)cc2)cc1OC | 8.91 µM (active)
56 | Cc1ccc2[nH]cc(CCCN3C(=O)c4ccccc4C3=O)c2c1 | inactive
57 | O=C1COc2ccc(-c3csc(-c4ccc(Cl)cc4)n3)cc2N1 | inactive
58 | O=C(NCc1ccccc1Cl)C1CCCO1 (stereo unspecified) | inactive
59 | COc1ccc(Nc2ncnc3sc(C)cc23)cc1 | 8.91 µM (active)
60 | S=c1[nH]c(=S)c2n[nH]nc2[nH]1 | inactive
61 | Cc1cc2nc(SCCN3CCOCC3)[nH]c2cc1C | 4.47 µM (active)
62 | CCCCOC(=O)CSc1ncnc2sc3c(c12)CCC(C)C3 (stereo unspecified) | inactive
63 | CCCNC(=O)C1CC(=O)N(c2ccc(OCC(=O)Nc3cccc(C)c3C)cc2)C1 (stereo unspecified) | inactive
64 | COc1ccc(C(=O)NCc2nnc(SCC(=O)Nc3cccc(OC)c3)o2)cc1 | inactive
65 | O=C(CN1CCSCC1)N/N=C/c1ccc(F)cc1 | inactive
66 | COc1ccc(CNC(=O)c2cc3c(s2)-c2ccccc2OC3)cc1 | inactive

Row | SMILES | Potency
67 | O=C(Nc1ccc2ccccc2c1)Nc1ccc2snnc2c1 | inactive
68 | COc1ccc(Cn2c(C(=O)O)c(CNCCc3cccs3)c3ccc(OC)cc32)cc1 | inactive
69 | CSc1ccc(/C=C/C(=O)NC23CC4CC(CC(C4)C2)C3)cc1 | 11.2 µM (active)
70 | Cc1cccc(OCC(O)Cn2c(=N)n(CCN3CCOCC3)c3ccccc32)c1 (stereo unspecified) | inactive
71 | Fc1ccccc1COc1cccc2cccnc12 | 7.94 µM (active)
72 | O=C(O)/C=C/C(=O)NNc1ccc([N+](=O)[O-])cc1 | inactive
73 | CCC(C)c1ccc(NC(=S)N2CCCC2)cc1 (stereo unspecified) | 12.6 µM (active)
74 | Cc1[nH]c2ccccc2c1C(=O)C(=O)N(C)c1ccccc1 | inactive
75 | Cc1ccc(/C=N/NC(=O)Cn2ccc(C(F)(F)F)n2)o1 | inactive
76 | OCC(O)C(O)C(O)C(O)C=Nc1ccc(/C=C/c2ccnc3ccccc23)cc1 (stereo unspecified) | inactive
77 | CN(C)c1ccc(N/C=C/C(=O)C(F)(F)F)cc1 | inactive
78 | O=C(c1cnn2ccccc12)N1CCc2ccccc21 | 3.16 µM (active)
79 | COc1ccccc1CNc1nccn(-c2ccc(F)cc2)c1=O | inactive
80 | CN(C)C(CNC(=O)c1cc2ccccc2o1)c1ccccc1 (stereo unspecified) | inactive
81 | O=C(Nc1ccccc1)c1ccccc1OCc1ccccc1 | inactive
82 | COc1ccc(N2C(=O)CSC23C(=O)N(Cc2cccc(F)c2)c2ccccc23)cc1Cl (stereo unspecified) | inactive
83 | O=C(Nc1ccc(CSc2ccccc2)cc1)c1ccc(CN2CCOCC2)cc1 | inactive
84 | COc1ccc(-c2cc(-c3ccccc3)nc3c2COc2ccc(Cl)cc2-3)cc1 | inactive
85 | COc1cc(OC)c(OC)cc1/C=C1\C=Cc2ccccc21 | inactive
86 | COc1ccc2c(c1)c(N1CCCC1=O)c(C(=O)Nc1ccc(OC)c(Cl)c1)n2C | inactive
87 | CN1CCN(S(=O)(=O)c2ccc(NC(=O)c3ccco3)cc2)CC1 | inactive
88 | CCOC(=O)c1cccc(NS(=O)(=O)c2cc(-c3cnc(C)o3)ccc2OC)c1 | inactive

Row | SMILES | Potency
89 | Cc1ccc(O)c(NC(=O)c2cc(-c3ccco3)on2)c1 | 5.62 µM (active)
90 | Cc1cc(NC(=O)COC(=O)/C=C/c2ccc(C)o2)no1 | inactive
91 | CCn1c(=O)c2cc(C(=O)NCCc3ccc(Cl)cc3)sc2c2ccccc21 | inactive
92 | O=C(/C=C/c1ccccc1)N1CCN(Cc2cc(=O)n3nc(-c4ccccc4F)sc3n2)CC1 | inactive
93 | CN1CCC[C@@H]1CCO[C@](C)(c1ccccc1)c1ccc(Cl)cc1 | inactive
94 | Cc1cccc(-c2noc(CCC(=O)NC3CCCC3)n2)c1 | inactive
95 | CC(C)CC(CC(C)C)=NNC(=O)c1ccc(CSc2nncn2C)cc1 | inactive
96 | CCc1ccc(OCCCn2c(CCCNC(=O)C3CCCCC3)nc3ccccc32)cc1 | inactive
97 | CCOC(=O)c1sc(N)c(C#N)c1COC(=O)C1=COCCO1 | inactive
98 | COc1ccc(CCNC(=O)CCCCn2c(=O)c3ccccc3n(Cc3ccccc3)c2=O)cc1OC | inactive
99 | O=C(Nc1ccc(Br)cc1)c1ccc(Br)c(S(=O)(=O)NCc2ccccc2)c1 | inactive
100 | O=C(NCCCc1ccccc1)C(=O)c1c[nH]c2ccccc12 | inactive
101 | O=C(COc1ccc(Cl)cc1)NCCSc1ccccc1 | inactive
102 | Clc1ccc(Cc2nnc(-c3cccs3)o2)cc1 | 11.2 µM (active)
103 | Cc1cc(C(F)(F)F)nc(SCC(=O)Nc2nccs2)n1 | inactive
104 | N#CC(=C1SC=CS1)c1nc(-c2ccccc2)cs1 | inactive
105 | Cc1ccccc1-n1c(C)cc(/C=N/NC(=O)c2ccc(CN3CCOCC3)cc2)c1C | inactive
106 | CCCN1CN=C(NS(=O)(=O)c2ccc(NC(C)=O)cc2)NC1 | inactive
